Among all 340,000 compounds or so, about 2,100 (0.62%) were called active.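 The calls were made as follows: active = first-screen hits whose inhibition reached a set limit at any dose in the follow-up dose series; inconclusive = inhibition above the set first-screen limit but never retested; inactive = the rest.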 The list is a sample of the results. Entries with a potency or affinity are not part of this list.
Target: Rac GTPase-activating protein 1 (Homo sapiens) (UniProt Q9H0H5)
Assay: blockers of MgcRacGAP-driven Rac1 GTP hydrolysis – biochemical, ADP Hunter fluorescence, primary and confirmatory, confirmation (AID 624330);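 also: fluorescence reports GDP produced by GAP-driven GTP hydrolysis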
Conditions: MgcRacGAP-stimulated Rac1 GTP hydrolysis, at 30 µM, hits give high values, GST-tagged Rac1 F28L mutant substrate

Sequence of Rac GTPase-activating protein 1 (Homo sapiens) (Q9H0H5 whole entry, looked up): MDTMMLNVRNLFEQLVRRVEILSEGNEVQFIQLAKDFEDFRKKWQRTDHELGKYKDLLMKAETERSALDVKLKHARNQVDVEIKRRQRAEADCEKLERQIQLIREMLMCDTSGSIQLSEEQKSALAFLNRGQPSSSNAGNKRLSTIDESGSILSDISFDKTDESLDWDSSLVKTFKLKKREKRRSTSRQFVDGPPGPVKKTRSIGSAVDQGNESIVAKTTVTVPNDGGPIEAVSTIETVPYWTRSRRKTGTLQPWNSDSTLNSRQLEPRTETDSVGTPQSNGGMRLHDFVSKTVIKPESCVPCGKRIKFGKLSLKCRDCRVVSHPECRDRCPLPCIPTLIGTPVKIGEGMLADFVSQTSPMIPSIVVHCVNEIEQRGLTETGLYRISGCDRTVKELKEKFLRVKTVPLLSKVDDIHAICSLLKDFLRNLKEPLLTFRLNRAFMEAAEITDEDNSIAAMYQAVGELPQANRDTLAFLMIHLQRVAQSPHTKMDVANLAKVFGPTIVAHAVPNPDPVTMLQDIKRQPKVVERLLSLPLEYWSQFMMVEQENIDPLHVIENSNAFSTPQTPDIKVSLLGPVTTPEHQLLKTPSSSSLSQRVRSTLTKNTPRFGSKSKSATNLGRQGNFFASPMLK

inhibition, inactive:
O=C(O)c1ccc(O)cc1O 6.35%
OC(CCN1CCCCC1)(c1ccccc1)C1C[C@@H]2C=C[C@H]1C2 (some centres not stated) 0.59%
CCc1cc2c(=O)c(-c3nc4ccccc4n3C)c(COCC(=O)O)oc2cc1O 3.02%
CCc1cc(-c2n[nH]c(C)c2-c2nc3ccccc3n2C)c(O)c(CN2CCN(C)CC2)c1O 1.55%
CCN(CC)Cc1c(O)ccc2cc(-c3nc4ccccc4n3C)c(=O)oc12 2.29%
CCCCn1c(=O)c(CCC(=O)O)nc2ccccc21 -3.87%
CCOC(=O)C1CCCN(C(=O)c2ccccc2[N+](=O)[O-])C1 (configuration not stated) 3.25%
CCCCC/C=C/C1=CC(=O)C[C@H](c2ccc3c(c2)OCO3)C1 5.09%
CN(Cc1ccno1)Cc1cn(Cc2ccccc2)nc1-c1ccc2c(c1)OCO2 9.52%
COc1ccc(CCNC(=O)COC(=O)C2COc3ccccc3O2)cc1 (configuration not stated) 2.96%
CC(=O)N1CCN(S(=O)(=O)c2cccc(C(=O)NCCc3ccc(Cl)cc3)c2)CC1 5.57%
CCOc1ccc(Oc2ccccc2NC(=O)C2=COCCO2)cc1 -5.82%
OCCCNCc1cccc2ccccc12 -2.77%
OCCCNc1c2ccccc2nc2ccccc12 9.86%
COCCCNC(=O)C[C@H]1C[C@H](C(=O)N(C(C)C)C(C)C)[C@@]2(C)c3[nH]c4ccc(Cl)cc4c3CCN2C1=O 4.5%
Cc1ccc(S(=O)(=O)NNC(=O)CCC(=O)Nc2ccccc2Cl)cc1 7.64%
C(/CCc1ccccc1)=N\n1cnnc1 8.49%
CCN(CC)c1ccc(C(=O)O)cc1 -7.19%
O=C(O)c1ccc2c(c1)C(=O)N(Cc1ccco1)C2=O -0.17%
O=C1C(=Cc2ccco2)C(=O)c2ccccc21 12.3%
O=C(O)c1ccc2c(c1)C(=O)/C(=C/c1ccccc1)C2=O 31.4%
Cc1ccc(C=C2C(=O)c3ccccc3C2=O)o1 8.39%
Cc1ccc(C(=O)O)cc1-c1ccc(C=C2C(=O)c3ccccc3C2=O)o1 12.9%
O=C(CN(Cc1ccccc1)C(=O)c1csnn1)NCc1ccc2c(c1)OCO2 -2.73%
CCOc1ncccc1C(=O)OCCCC(=O)c1ccc(Br)cc1 2.15%
COc1ccc(-n2c(-c3ccc(Cl)cc3Cl)n[nH]c2=S)c(OC)c1 -9.67%
COc1cccc(NC(=S)N(CCc2c(C)[nH]c3ccccc23)Cc2cccs2)c1 6.48%
COc1ccc(C(=O)Nc2ccc(C(=O)Nc3nccs3)cc2)cc1[N+](=O)[O-] 10%
Fc1ccc(C2=Nc3cccc4cccc(c34)N2)cc1 16.5%
CC1=Nc2cccc3cccc(c23)N1 -4.86%
O=C(Nc1ccccc1)NC1(C(=O)N2CCC(O)CC2)CCCCC1 5.54%
CCOC(=O)C1CCCN(C(=O)C2CCN(C(=O)Nc3ccccc3)CC2)C1 (configuration not stated) 4.05%
OC1CCN(C(=S)Nc2ccc(Oc3ccccc3)cc2)CC1 -10.8%
CCOC(=O)C1CCCN(C(=O)Nc2ccccc2)C1 (configuration not stated) 0.14%
CCCOCC(O)CCc1n[nH]c(=S)n1-c1ccccc1 (configuration not stated) -1.65%
Cc1ccc(C(=O)COc2ccc3ccc(=O)oc3c2)cc1 8.86%
Cc1cc(C)n(C(=O)c2ccc(NC(=O)C3COc4ccccc4O3)cc2)n1 (configuration not stated) -9.3%
CC(C)c1onc(C(=O)N2CCN(Cc3ccccc3)CC2)c1[N+](=O)[O-] -1.76%
Nc1nc(SCc2ccccc2)c2[nH]cnc2n1 5.48%
CNc1ncnc(Sc2nc(N)nc3nc[nH]c23)c1[N+](=O)[O-] -4.52%
COC(=O)c1ccc2c(c1)C(=O)/C(=C/c1ccc(O)cc1)O2 30.8%
C[N+]1=C(/C=C/Nc2ccccc2Cl)C(C)(C)c2ccccc21 -5.94%
COC(=O)c1ccc2nc(C)c(C)nc2c1 2.34%
COC(=O)c1ccc(C(=O)OC)c(NC(=O)COC(=O)c2ccc(OC)c(OC)c2OC)c1 -0.19%
COC(=O)c1ccc(/C=C/C(=O)O)cc1 14.6%
COc1ccc(/C=N/Nc2ccc(C(=O)O)cc2)c(OC)c1OC 5.84%
COC(=O)c1cn(Cc2ccccn2)c(=O)c2ccccc12 1.41%
O=C(Nc1ccc(N2CCN(C(=O)c3ccccc3)CC2)cc1)c1cccnc1 4.32%
CCn1cc(C(=O)OCC(=O)Nc2ccc(C(C)C)cc2)c(=O)c2ccc(C)nc21 3.76%
CC(Sc1nnnn1-c1ccc(O)cc1)C(=O)NNC(=O)c1ccc(F)cc1 (configuration not stated) 2.11%
O=C(NCCN1C(=O)S/C(=C/c2ccccc2)C1=O)C1CC(=O)N(Cc2ccccc2)C1 (configuration not stated) 7.02%
Cc1c(C)n(CC(O)CNc2ccccc2)c2ccccc12 (configuration not stated) 20.8%
Cc1c(C)n(CC(O)CNCCO)c2ccccc12 (configuration not stated) 18.2%
CN1CC(=O)N/C1=N\C(=O)Nc1ccc2c(c1)N(C)C(=O)CS2 2.74%
COc1cc(/C=C/C(=O)OCC(=O)NC(=O)NC(C)(C)C)cc(OC)c1OC 8.1%
COc1cc(/C=C/C(=O)OCC(=O)NC(=O)NC(C)C)cc(OC)c1OC 6.89%
COc1cc(/C=C/C(=O)OCC(=O)NC(=O)NC(C)C)ccc1OCC#N 0.8%
COc1ccc(/C=C/C(=O)OCC(=O)NC(=O)NC(C)(C)C)cc1 2.69%
O=C1c2ccccc2NC(c2ccc([N+](=O)[O-])cc2)N1O (configuration not stated) 4.29%
O=S(=O)(Nc1cccc(S(=O)(=O)N2CCOCC2)c1)c1ccc(Cl)s1 -0.61%
CCc1nc2sccc2c(=O)n1N -1.25%
O=C(CNC(=O)c1ccccc1)NCCc1ccc(O)c(O)c1 10.9%
CCN(Cc1ccncc1)Cc1ccc(Br)cc1 28%
CCN(Cc1ccncc1)Cc1cn[nH]c1-c1ccc(OC)cc1F -2.02%
COc1ccc(CNCc2ccncc2)c(OC)c1 5.34%
CCN(Cc1ccccc1)Cc1ccc(OCc2ccccc2)c(OC)c1 10.8%
COc1ccc(NC(=O)C2CCN(S(=O)(=O)c3c(C)noc3C)CC2)cc1 8.66%
Cc1cc(C)n2nc(CC(=O)NNC(=O)COc3cccc(C)c3C)nc2n1 -3.96%
CCCCOCCCNC(=O)c1ccc(OC)cc1 4.46%
Cc1cc(Cl)ccc1N(CC(=O)N(C)Cc1ccccc1)S(C)(=O)=O 18.6%
CCC(SC1=N/C(=C/c2ccccc2OC)C(=O)N1c1ccccc1)C(=O)Nc1cc(C)on1 (configuration not stated) 12.8%
O=c1[nH]c(SCc2ccccc2)nc2c1cnn2-c1ccc(F)cc1 14%
Cc1cc(C)n2nc(C(=O)OCC(=O)N(C)CC(=O)Nc3ccccc3Cl)nc2n1 1.5%
CS/C(=N\S(=O)(=O)c1ccccc1)c1ccccc1 5.35%
CC(C)CO/C(=N/S(=O)(=O)c1ccccc1)c1ccccc1 5.75%
COc1cc(/C=N/NC(=O)C2c3ccccc3Oc3ccccc32)ccc1O 5.77%
O=C(N/N=C\c1cccnc1)C1c2ccccc2Oc2ccccc21 3.36%
Cn1cc(CN2CCC(C(=O)Nc3cccc(-c4cccc(F)c4)c3)CC2)cn1 5.69%
c1ccc(NC2=NCCN2CC2CCCCCC2)cc1 7.17%
O=C(CSc1nnc(-c2cccnc2)o1)Nc1cccc(Cl)c1 4.31%
N#Cc1cccc(NC(=O)CCN2C(=O)C3CCCCC3C2=O)c1 (configuration not stated) -0.53%
O=C1/C(=C/c2ccc(N3CCCC3)cc2)NC(=S)N1C1CC1 27.1%
O=C1NC(=O)N(c2ccc(Cl)cc2)C(=O)/C1=C/c1ccc2c(c1)CCN2Cc1ccccc1Cl 10.3%
COc1ccc(NC(=O)Nc2ccc3c(c2)C(=O)N([C@H](C)CO)C[C@H](C)[C@@H](CN(C)S(C)(=O)=O)O3)cc1 11.1%
O=S(N1CCCCC1)C12CC3CC(CC(C3)C1)C2 (configuration not stated) -0.65%
COc1cccc(NC2=C(C#N)C(=O)NC(c3cccc(OC)c3O)S2)c1 (configuration not stated) 36.1%
CSC1=C(C#N)C(=O)NC(c2ccccc2O)S1 (configuration not stated) 25.9%
O=C(CCCN1C(=O)c2ccccc2C1=O)Nc1cccc(S(=O)(=O)NC2=NCCC2)c1 9.21%
Cc1ccc(C)c(NC(=O)COC(=O)CCC(=O)c2cccs2)c1 -3.89%
COc1cccc(CNCc2ccc(C(=O)O)cc2)c1OC 1.24%
Cc1cc(=O)oc(C)c1C(=O)NCCCN1CCN(c2ccccc2F)CC1 6.67%
CCOC(=O)c1[nH]c2ccc(OC)cc2c1C 7.86%
CCOC(=O)c1[nH]c2cc(OC)c(OC)cc2c1NC(=O)c1nonc1C 9.89%
CCOC(=O)c1[nH]c2ccc(C)cc2c1N=CN(CC)CC 17.7%
CCOC(=O)c1[nH]c2ccc(C)cc2c1N=C(C)N(C)C 9.84%
COc1ccc(NC(=O)NNC(=O)c2cc3ccccc3cc2O)cc1 11.5%
NC(=O)C1CCCN(S(=O)(=O)c2ccc3ccccc3c2)C1 (configuration not stated) 2.91%

— PubChem BioAssay AID624330 (Southern Research Specialized Biocontainment Screening …, 2012)
